Where “and” joins values, the source holds several entries; their conditions need not be identical. Identical values can stand only once. Counter-ions that a name gives are not always drawn. ± gives the standard deviation of the averaged measurements.
What follows are compounds tested on LASCPC-01 (assay: cell viability relative to DMSO control (fraction); higher = less growth inhibition (more viable cells)). Settings: 2 µM; 72 h.
Procedure: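 High-throughput single-dose screen in the LASCPC-01 NEPC cell line in 384-well plates. Cells were treated with each compound at 2 µM for 72 h, and viability was read by CellTiter-Glo luminescence. Values are normalised to the DMSO control (compound/DMSO) from three replicates; only the 5-HT-related subset of the 7315-compound library is given.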

| SMILES | cell viability |
| --- | --- |
| COCCCN1CCC(NC(=O)c2cc(Cl)c(N)c3c2OCC3)CC1 [Prucalopride] | 0.922 |
| Cc1[nH]cnc1CN1CCc2c(c3ccccc3n2C)C1=O [Alosetron hydrochloride] | 1.11 |
| COc1cc(/C=C/C(=O)NCCn2c(C(F)(F)F)cc3ccccc32)cc(OC)c1OC | 0.968 |
| COc1ccccc1N1CCN(CCCCN2C(=O)c3ccccc3C2=O)CC1 [NAN-190 hydrobromide] | 0.884 |
| Cn1cc(C(=O)[C@@H]2CCc3[nH]cnc3C2)c2ccccc21 [Ramosetron] | 1.08 |
| COc1cc(N)c(Cl)cc1C(=O)OCCN1CCCCC1 | 0.718 |
| N[C@@H](Cc1c[nH]c2ccccc12)C(=O)O [L-Tryptophan] | 0.904 |
| CNCCC(Oc1ccc(C(F)(F)F)cc1)c1ccccc1 (stereo not given) [Fluoxetine] | 0.892 ± 0.41 |
| COc1ccc2cc(Br)ccc2c1 [2-Bromo-6-methoxynaphthalene] | 0.899 |
| CCN(CC)CCOC(=O)c1cc(Cl)c(N)cc1OC [SDZ-205,557 hydrochloride] | 1.06 |
| CNCC[C@H](Oc1cccc2ccccc12)c1cccs1 [Duloxetine HCl] | 1.13 |
| CN1CCN(C2=Nc3cc(Cl)ccc3Nc3ccccc32)CC1 [Clozapine] | 1.24 |
| CN(C)CC(c1ccc(O)cc1)C1(O)CCCCC1 (stereo not given) [Desvenlafaxine] | 1 |
| O=C1[C@@H]2[C@H]3CC[C@H](C3)[C@@H]2C(=O)N1C[C@@H]1CCCC[C@H]1CN1CCN(c2nsc3ccccc23)CC1 [Lurasidone hydrochloride] | 0.876 |
| CN1CCN2c3ccccc3Cc3ccccc3C2C1 (stereo not given) [Mianserin hydrochloride] | 1.04 |
| COCCCC/C(=N\OCCN)c1ccc(C(F)(F)F)cc1 [Fluvoxamine maleate] | 1.07 ± 0.028 |
| COc1ccc(NC(=O)Nc2ccc(F)cc2F)cc1-c1c(Br)cnn1C [Nelotanserin] | 1.09 |
| NCCCCCNCC12CC3CC(CC(C3)C1)C2 [IEM 1754 dihydrobroMide] | 0.808 |
| CN[C@H]1CC[C@@H](c2ccc(Cl)c(Cl)c2)c2ccccc21 [Sertraline hydrochloride] | 0.958 |
| OC(CN1CCN(c2cccc(Cl)c2)CC1)C(c1ccccc1)c1ccccc1 (stereo not given) | 0.778 |

| SMILES | cell viability |
| --- | --- |
| Cn1ccc2cc(NC(=O)Nc3cccnc3)ccc21 | 1.03 |
| O=C1Cc2cc(CCN3CCN(c4nsc5ccccc45)CC3)c(Cl)cc2N1 [Ziprasidone] | 0.987 |
| CN(C)CCC=C1c2ccccc2CCc2ccccc21 [Amitriptyline HCl] | 1.15 |
| CN[C@H]1CC[C@@H](c2ccc(Cl)c(Cl)c2)c2ccccc21 [Sertraline HCl] | 0.833 |
| O=C1c2cccc3c2[C@H](CCC3)CN1[C@@H]1CN2CCC1CC2 [Palonosetron hydrochloride] | 0.935 |
| COc1cc(N)c(Cl)cc1C(=O)NC1CCN(CCCOc2ccc(F)cc2)CC1OC (stereo not given) [Cisapride] | 0.803 |
| NCCc1c[nH]cn1 [Histamine] | 1.07 |
| Cc1ccc(Sc2ccccc2N2CCNCC2)c(C)c1 [Vortioxetine] | 0.666 |
| NC(N)=NC(N)=Nc1ccccc1 [1-Phenylbiguanide] | 0.991 |
| CN(C)CCC[C@@]1(c2ccc(F)cc2)OCc2cc(C#N)ccc21 [Escitalopram Oxalate] | 0.982 |
| COc1ccccc1N1CCN(CCN(C(=O)C2CCCCC2)c2ccccn2)CC1 | 0.987 and 1.03 |
| Cc1nc2ccccn2c(=O)c1CCN1CCC(C(=O)c2ccc(F)cc2)CC1 [Pirenperone] | 0.645 |
| COc1ccccc1N1CCN(CCN(C(=O)c2ccc(F)cc2)c2ccccn2)CC1 [p-MPPF dihydrochloride] | 0.362 |
| Cc1nc2sccn2c(=O)c1CCN1CCC(=C(c2ccc(F)cc2)c2ccc(F)cc2)CC1 [Ritanserin] | 0.989 |
| CN(C)CCc1c[nH]c2ccc(CS(=O)(=O)N3CCCC3)cc12 [Almotriptan Malate] | 0.818 |
| CN(C)CCCc1cc(C(=O)Nc2ccc(-c3ccncc3)cc2)ccc1O | 0.993 |
| CN1CCc2c(c3ccccc3n2Cc2ccccc2)C1 [Mebhydrolin napadisylate] | 1.03 |
| COc1ccc(NS(=O)(=O)c2sc3ccc(Cl)cc3c2C)cc1N1CCNCC1 | 1.09 and 0.772 |
| c1ccc2c(c1)CC(N1CCN(c3cccc4c3OCCO4)CC1)C2 | 0.835 |
| CN(C)CCCN1c2ccccc2CCc2ccc(Cl)cc21 [Clomipramine HCl] | 0.826 |

Reference: the supplement of paper PMC10042075
